According to PubChem BioAssay (NCI):
About 83,000 compounds went through this panel and 20% of them were active in at least one assay; those are over-represented in the sample as a whole.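 Cells were grown in 96-well plates and exposed to the test compound at a single concentration for 48 hours; results are reported as percent growth, with values below 10 considered active.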 A number with no mark means an inactive call. The source made the active and inactive calls.

How the values were obtained:
Experiment in all cases: NCI-60 one-dose screen, 48 h (100 = growth as untreated, 0 = no growth, -100 = all killed)
Conditions in all cases: 10 µM unless noted
NCI-H23 lung = test system: NCI-H23 lung
NCI-H226 lung = test system: NCI-H226 lung
NCI-H322M lung = test system: NCI-H322M lung
HOP-62 NSCLC = test system: HOP-62 NSCLC
NCI-H460 lung = test system: NCI-H460 lung
HOP-92 NSCLC = test system: HOP-92 NSCLC
NCI-H522 lung = test system: NCI-H522 lung
A549/ATCC NSCLC = test system: A549/ATCC NSCLC
786-0 renal = test system: 786-0 renal
DU-145 prostate = test system: DU-145 prostate
K-562 leukemia = test system: K-562 leukemia
MALME-3M melanoma = test system: MALME-3M melanoma
MDA-MB-231 breast = test system: MDA-MB-231 breast
RXF 393 renal = test system: RXF 393 renal
SF-268 CNS = test system: SF-268 CNS
SF-295 CNS = test system: SF-295 CNS
SF-539 CNS = test system: SF-539 CNS
UACC-257 melanoma = test system: UACC-257 melanoma
M14 melanoma = test system: M14 melanoma

Row | SMILES | growth (NCI-H23 lung) | growth (NCI-H226 lung) | growth (NCI-H322M lung) | growth (HOP-62 NSCLC) | growth (NCI-H460 lung) | growth (HOP-92 NSCLC) | growth (NCI-H522 lung) | growth (A549/ATCC NSCLC) | growth (786-0 renal) | growth (DU-145 prostate) | growth (K-562 leukemia) | growth (MALME-3M melanoma) | growth (MDA-MB-231 breast) | growth (RXF 393 renal) | growth (SF-268 CNS) | growth (SF-295 CNS) | growth (SF-539 CNS) | growth (UACC-257 melanoma) | growth (M14 melanoma)
1 | CCCCN1CCN(c2ccc3nc(-c4ccc5nc(-c6cc(OC)c(OC)c(OC)c6)[nH]c5c4)[nH]c3c2)CC1 | 82.9% | 77.6% | 86.4% | 61.4% | 83% | 49.9% | 52.8% | 105% | 50.6% | 91.6% | 30.8% | 21.1% | 78.9% | -43.4% (active) | 71.8% | 58.6% | 61.1% | 87.9% | 59%
2 | CN=C1C=CC(=C(c2ccc(N(C)C)cc2)c2ccc(N(C)C)cc2)C=C1 | -8.66% (active) | 6.94% (active) | -25.8% (active) | -23.4% (active) | -49.4% (active) | -39.1% (active) | -36.8% (active) | -23.6% (active) | -63.1% (active) | -6.79% (active) | 2.18% (active) | -56.6% (active) | -46.9% (active) | -50.8% (active) | -56.5% (active) | -30.4% (active) | -38.3% (active) | -43% (active) | -65.4% (active)
3 | CS(=O)(=O)c1ccc(-c2[nH]c3ccc(F)cc3c2/C=N/NC(N)=S)cc1 | 38.1% | 63.1% | 48.8% | 34.2% | 3.52% (active) | 55.8% | 5.14% (active) | 18.4% | 40.3% | 22.1% | 6.76% (active) | 55.9% | 13.7% | 1.16% (active) | 39.8% | 13.9% | -21.2% (active) | 63.3% | 11.6%
4 | NC(=O)c1c(NC(=O)c2ccccn2)sc2c1CCC(=O)C2 | 17.2% | 70.7% | 94.3% | 81% | 71.2% | 15.9% | -13.5% (active) | 60.6% | 89.4% | 91.5% | 10.1% | 49.4% | 7.89% (active) | 21.5% | 21% | 66.3% | 1.9% (active) | 46.9% | 22.5%
5 | COc1ccc(Oc2nc(Nc3ccc(N4CCCCC4)nc3)ncc2NC(=O)c2cc(OC)cc(OC)c2)cc1 | 68.8% | 60.2% | 48.9% | 42.5% | 19% | 76.4% | 26.6% | 41.6% | 39.6% | 40.7% | 18.6% | 64.4% | 61.5% | 41% | 46.3% | 23.7% | 21.3% | 59.4% | 32.3%
6 | N#Cc1c(NC(=O)c2ccccc2I)sc2c1CCCC2 | 73.4% | 41.7% | 88.5% | 42.2% | 17.8% | 71.6% | 24.6% | 53.6% | 52.2% | 62.9% | 14.8% | 60.9% | 54.7% | -10.4% (active) | 58.1% | 21.1% | 22.9% | 60.7% | 16.3%
7 | c1ccc2c(c1)ncn2-c1nc2ccccc2n2c1nc1ccccc12 | 67.1% | 78.4% | 62.9% | 50.1% | 52.1% | 88.5% | 81.6% | 81.7% | 98.3% | 89% | 82.9% | 128% | 80.7% | 88.8% | 94.3% | 90.2% | 79.8% | 104% | 91.1%
8 | Cc1cnc(Nc2ccc(N3CCN(C)CC3)cc2)nc1Nc1ccc(Cl)c(NS(=O)(=O)C(C)(C)C)c1 | 18.9% | 7.11% (active) | 37.2% | 14.1% | 20.5% | -27.8% (active) | -28.8% (active) | -26.1% (active) | -30.4% (active) | 13.4% | 7.56% (active) | 19.3% | 4.33% (active) | -78.2% (active) | 15.7% | 26.1% | -36.4% (active) | 5.3% (active) | 8.84% (active)
9 | OC(c1cccc(OCc2ccccc2)c1)c1nnc(-c2ccccc2)o1 (centres undefined) | 83% | 66.9% | 120% | 107% | 96% | 80.9% | 79.2% | 95.1% | 100% | 107% | 91% | 92.1% | 89.9% | 95.5% | 95.3% | 64% | 93.1% | 94.5% | 105%
10 | Clc1ccc2c(NCCCN3CCN(c4nc(-n5ccnc5)nc5ccccc45)CC3)ccnc2c1 | 104% | 113% | 87.1% | 84.7% | 89.3% | 58.7% | 75.7% | 96.9% | 78.8% | 93.3% | -48.8% (active) | -83.2% (active) | 8.95% (active) | 37.1% | 80% | 61.2% | -83.7% (active) | 87.1% | -24% (active)
11 | COc1ccc(/C=C2\C=C(c3ccccc3)N(CCc3ccccc3)C2=O)cc1OC | 68.4% | 29.7% | 8.42% (active) | -30% (active) | 20.5% | -4.05% (active) | 42.5% | 32.9% | 8.93% (active) | 69% | 47.6% | 39.3% | 29.6% | -3.29% (active) | 55.2% | 26.8% | 42.1% | 69.3% | 51.5%
12 | Cc1ccc2c(n1)C(=O)C(Oc1ccc(F)cc1)=CC2=O | 94.9% | 76.5% | 101% | 125% | 101% | 123% | -43.9% (active) | 99.4% | 107% | 114% | 20% | 93.9% | 105% | 107% | 90.8% | 101% | 95.9% | 95.5% | 103%
13 | CS(=O)(=O)c1ccc(-c2nc3cc(Cl)ccc3n2CC(=O)NO)cc1 | 94.7% | 88.7% | 98.6% | 97.1% | 101% | 98% | 86.3% | 94.1% | 99.5% | 101% | 95.7% | 108% | 93.8% | 94.9% | 89.2% | 98% | 101% | 102% | 93.6%
14 | CCCCOC(=O)c1ccc(NC(=O)C(C)N2CCOCC2)cc1 (centres undefined) | 98.5% | 84.3% | 95.7% | 99.5% | 105% | 76.7% | 67.9% | 97.3% | 99.1% | 107% | 91.1% | 91.8% | 102% | 102% | 103% | 101% | 102% | 98.3% | 93.7%
15 | CCCCCCCSc1ccc(C(=O)O)cc1 | 102% | 97.2% | 99.7% | 106% | 104% | 83.5% | 100% | 98.9% | 100% | 119% | 105% | 111% | 112% | 94.4% | 109% | 94.3% | 99.7% | 95.8% | 113%
16 | CCN(CC)CC(O)CNc1c2ccc(Cl)cc2nc2ccc(OC)cc12 (centres undefined) | -39.1% (active) | 46.7% | -27.1% (active) | -47.1% (active) | 0.742% (active) | -13.9% (active) | -65.7% (active) | -72.9% (active) | -16.1% (active) | -26.4% (active) | -10.3% (active) | -98.4% (active) | -33.4% (active) | -80.8% (active) | 14.8% | 10.8% | -61.3% (active) | -87% (active) | -94.2% (active)
